Screening results: PubChem, The Scripps Research Institute Molecular Screening Center
CHO-K1 Ca antag – M1 antagonist counterscreen hit in parental CHO-K1 cells. AID 602250. ATP-induced calcium, Fluo-8 fluorescence. inhibition, % at 3 µM. hit rate 0.6% among 360,000;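 active = inhibition above a per-plate cutoff, the plate's mean sample inhibition plus 3 SD, cut at about 24% in these data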
CHRM1 agonist – activates human CHRM1 receptor. P11229. CHO-K1 hM1, Fluo-8 calcium fluorescence, agonist mode; 0% DMSO, 100% acetylcholine EC100. activation, % at 3 µM. hit rate 0.33% among 360,000. AID 588814;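 active = activation above the run's mean compound activation plus 3 SD, cut at about 16% in these data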;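 note: peak over basal fluorescence ratio within a 140 s kinetic read after compound addition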
Target sequence (P11229 whole entry, looked up): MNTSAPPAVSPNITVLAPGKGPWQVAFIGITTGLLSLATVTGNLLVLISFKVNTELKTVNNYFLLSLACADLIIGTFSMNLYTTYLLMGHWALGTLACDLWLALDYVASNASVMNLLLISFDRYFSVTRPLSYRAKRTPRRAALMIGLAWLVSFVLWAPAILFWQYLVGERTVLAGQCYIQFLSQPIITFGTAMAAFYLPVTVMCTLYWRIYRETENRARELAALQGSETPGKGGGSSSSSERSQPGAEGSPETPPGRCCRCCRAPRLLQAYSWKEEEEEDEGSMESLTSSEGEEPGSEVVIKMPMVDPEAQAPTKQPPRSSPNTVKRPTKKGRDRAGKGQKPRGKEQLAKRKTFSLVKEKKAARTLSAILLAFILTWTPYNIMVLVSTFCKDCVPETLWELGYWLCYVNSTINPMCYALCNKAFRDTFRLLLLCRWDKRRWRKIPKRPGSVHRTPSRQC
CHRM1 PAM – positive allosteric modulators of human M1 muscarinic receptor | CHO-K1 hM1, Fluo-8 calcium fluorescence, ACh EC20; 0% = ACh EC20, 100% = maximal ACh | activation, % at 3 µM | hit rate 0.088% among 360,000; in the data active = activation above about 19%, passing the limit was not always enough
CHO-K1 Ca ag – nonselective activator or artifact in parental CHO-K1 cells | Fluo-8 calcium fluorescence; scaled to maximal ATP response, vehicle zero | activation, % at 3 µM | hit rate 0.48% among 360,000 | AID 602248; in the data active = activation above about 15%;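 note: untransfected CHO-K1 host cells lacking M1 receptor as counterscreen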
CHRM1 antagonist – antagonists of human M1 muscarinic receptor. P11229. hit rate 1.3% among 360,000. inhibition, % at 3 µM. CHO-K1 hM1, Fluo-8 calcium fluorescence, ACh EC80 antagonist;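 active = percent inhibition above its own plate's cutoff, namely the mean of that plate's compound wells plus 3 SD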;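 note: peak over basal fluorescence ratio during 140 s after agonist addition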
CHO-K1 Ca PAM – nonselective activator or artifact in parental CHO-K1 calcium assay; hit rate 0.02% among 360,000; AID 602247; ATP EC20, Fluo-8 calcium fluorescence; 0% at ATP EC20, 100% at ATP max; activation, % at 3 µM;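 active = activation above the run cutoff, the mean activation of all test compounds plus 3 SD, cut at about 40% in these data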;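 note: peak over basal fluorescence ratio in a 140 s read after ATP addition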
Numbers stand for hits; n = inactive; x = no result shown. An excerpt weighted towards active compounds, which were near 2.3% of everything screened.

SMILES	CHO-K1 Ca antag	CHRM1 agonist	CHRM1 PAM	CHO-K1 Ca ag	CHRM1 antagonist	CHO-K1 Ca PAM
Cc1noc(-c2ccccc2)c1NC(=O)Nc1ccc(Cl)cc1	n	n	n	15.1	41.1	n
COCCNC(=S)N(CCCO)Cc1cc2cc3c(cc2[nH]c1=O)OCCO3	25.9	n	n	n	n	n
CN(CC(=O)Nc1ccccc1)CC(=O)Nc1ccc(F)cc1	n	n	n	n	n	n
CCCCNC(=O)C[C@@H]1C[C@@]2(C(=O)OCC)CCC=C2N(CCC2=CCCCC2)C1=O	n	x	x	n	x	n
O=S(=O)(c1ccccc1)C1CON(Cc2ccccc2)C1c1ccccc1 (configuration not stated)	36	n	n	n	n	n
CN1CCN(CCC(=O)N2c3ccccc3Sc3ccc(C(F)(F)F)cc32)CC1	n	n	n	n	42	n
COc1ccc(C(=O)N/N=C/c2ccc3cccc(OCc4ccccc4)c3n2)cc1	n	n	n	n	31	n
NC(=O)c1ccsc1NC(=O)COC(=O)CCCOc1ccccc1	n	n	n	n	n	n
C/C(=N\OCC(=O)OCC(=O)NC(=O)c1ccc(OC(F)F)cc1)c1ccc2c(c1)OCO2	n	n	n	n	n	n
CCN(CC(=O)Nc1c(F)cccc1F)C(=O)c1cc(-c2cccs2)nn1-c1ccccc1	n	n	n	n	36	n
Nn1c(SCC(=O)N2CCCC2)nnc1-c1cccs1	26.9	n	n	n	n	n
CC(C)(C)C(=O)Nc1ccc(Sc2ccc([N+](=O)[O-])cc2)cc1	n	n	n	n	35	n
Nc1nc(NCc2ccccc2)nc(NCc2ccccc2)c1[N+](=O)[O-]	n	n	n	n	n	n
CSc1sc(C(=O)NN)c2c1C1(CCC2)SCCS1	n	n	n	n	n	n
O=C(CN1C(=O)CC(c2ccco2)Sc2ccccc21)Nc1ccc2c(c1)OCCO2 (configuration not stated)	n	n	n	n	37.7	n
C=CCNc1ncnc2c1ncn2[C@H]1CN(Cc2cccc3ccccc23)C[C@@H](CO)O1	n	n	n	n	n	n
OC(CNCCc1ccc(C(F)(F)F)cc1)COc1cccc2ccccc12 (configuration not stated)	n	n	n	n	n	n
Nc1nc2ccc(Cl)cc2cc1C(=O)NCCc1c[nH]c2ccccc12	n	x	x	n	x	n
CCc1cccc(CC)c1NC(=S)Nc1ccccc1	n	n	n	n	n	n
Cc1c(CCOC(=O)c2ccc(Cl)cc2Cl)sc[n+]1CC(=O)c1ccccc1	n	n	n	n	95.3	n
CC(C)(C)OC(=O)C[C@@H]1C/C=C\C[C@H](CC(=O)N(CCO)Cc2ccccc2)C(=O)N[C@@H](Cc2c[nH]c3ccccc23)COC1=O	n	n	n	n	n	n
O=C1CCC(=O)N1c1ccc(NC2CCN(Cc3ccccc3)CC2)c([N+](=O)[O-])c1	n	n	n	n	n	n
CCOc1cc(OCC)cc(C(=O)N2CCC[C@@H]2C(=O)N2CCC[C@@H]2C(=O)NCc2ccccc2Cl)c1	n	x	x	17	x	n
COc1ccc(NC(=O)CC(=O)Nc2ccc(OC)cc2)cc1	n	n	n	n	n	n
COc1ccc(CCN2CC(C(=O)Nc3ccccc3F)CC2=O)cc1OC (configuration not stated)	n	n	n	n	n	n
SMILES	CHO-K1 Ca antag	CHRM1 agonist	CHRM1 PAM	CHO-K1 Ca ag	CHRM1 antagonist	CHO-K1 Ca PAM
O=C(COC(=O)c1cccc(S(=O)(=O)N2CCCC2)c1)Nc1cccc(Br)c1	n	n	n	n	n	n
COc1ccc(NS(=O)(=O)c2ccc(-c3coc(C)n3)cc2)cc1	n	n	n	n	n	n
CS(=O)(=O)N1CCN(CC2CC3C=CC2C3)CC1 (configuration not stated)	n	44.6	n	n	n	n
O=[N+]([O-])c1ccc(N/N=C/C=C/c2ccco2)cc1	n	n	n	20.7	n	n
Cc1c(Cl)cccc1NC(=S)NCCC(c1ccccc1)c1ccccc1	24	n	n	n	n	n
CCOC(=O)C1CCN(S(=O)(=O)c2ccc3[nH]c4c(c3c2)CCCC4)CC1	n	n	n	16.0	n	n
CCOC(=O)[C@]12CCCC=C1N(Cc1ccco1)C(=O)[C@H](CC(=O)NCCc1ccccc1OC)C2	n	x	x	n	x	n
Cc1ccc(S(=O)(=O)c2nc(-c3cccs3)oc2NCCCN(C)C)cc1	n	n	n	n	n	n
Cc1ccc(Cl)cc1N1CCN(c2cccc[n+]2C)CC1	n	n	n	n	48	n
NC(=O)C[N+]1(CC#CC(O)(c2ccccc2)c2ccccc2)CCCC1	n	n	n	n	91.8	n
CCC(=O)Nc1ccc2c(c1)nc1n2CCSC1	24	n	n	n	n	n
Cn1nccc1C(=O)N1CCCC(N2CCN(Cc3ccc4c(c3)OCO4)CC2)C1 (configuration not stated)	n	n	n	n	n	n
CCOC(=O)C1CCN(S(=O)(=O)c2ccc(C)c(C)c2)CC1	n	n	n	16.7	n	n
O=C(CCN1C(=O)/C(=C/c2ccccc2F)SC1=S)NCCCN1CCOCC1	n	n	n	19	n	n
Cc1ccc(N=C2C(=O)Nc3ccc(C)c(Br)c32)cc1	n	n	n	n	n	n
CCCc1nnc(NC(=S)Nc2ccccc2)s1	n	n	n	n	n	n
CN(C)CC/C=C1\c2cc(F)ccc2CSc2ccccc21	n	n	n	n	99	n
COc1cc(/C=N/NC(=O)c2nc(-c3ccccc3)n(-c3ccccc3)n2)ccc1O	n	n	n	n	n	n
CCOc1ccc(S(=O)(=O)n2cc(F)c(=O)[nH]c2=O)cc1[N+](=O)[O-]	n	n	n	n	n	n
Cc1ccc(N(C)C(=O)CCNC(=O)Cn2cnc3ccccc3c2=O)cc1C	35.1	n	n	n	n	n
CCN(C(=O)c1c([N+](=O)[O-])cnn1C)c1ccccc1	n	n	n	n	n	n
Cn1c(=S)[nH]c(=O)c2ncc(=O)[nH]c21	n	n	n	n	n	n
C=CCN(c1ccccc1)S(=O)(=O)c1cccc(C(=O)NCC(c2ccccc2OC)N2CCCC2)c1 (configuration not stated)	n	n	n	n	50	n
COc1ccc2c(c1)C=C([C@@H]1C[C@H]3CN(c4ccccc4)C(=O)[C@]34CCCN14)CO2	n	n	n	n	58	n
CCN(c1ccc(NC(=O)COC(=O)C2CCN(c3ccc(C(F)(F)F)cn3)CC2)cc1)C(C)C	n	n	n	n	35	n
CC1CCCN(CC(=O)N2c3ccccc3Sc3ccccc32)C1 (configuration not stated)	n	n	n	n	81	n
CC1=C(C(=O)Nc2cc(C(=O)NCCCOC(C)C)ccc2C)SCCO1	n	n	n	n	n	n
c1cc2c(cc1Nc1nc(-c3ccc4c(c3)OCO4)cs1)OCCO2	26.4	n	n	n	n	n
CCN(CC)c1ccc(/C=N/N2CCOCC2)cc1	n	n	n	n	n	n
